This excerpt belongs to a sample that is enriched for hits.
LmPK inh: LmPK (Leishmania mexicana) enzyme inhibition. Potency, µM (top dose mostly 57.5 µM), actives largely listed as inhibitors. purified LmPK, Kinase-Glo ATP luminescence, 1 h. 0.37% of 290,000 active. Q27686. AID 1721
Target sequence (Q27686 whole entry, looked up): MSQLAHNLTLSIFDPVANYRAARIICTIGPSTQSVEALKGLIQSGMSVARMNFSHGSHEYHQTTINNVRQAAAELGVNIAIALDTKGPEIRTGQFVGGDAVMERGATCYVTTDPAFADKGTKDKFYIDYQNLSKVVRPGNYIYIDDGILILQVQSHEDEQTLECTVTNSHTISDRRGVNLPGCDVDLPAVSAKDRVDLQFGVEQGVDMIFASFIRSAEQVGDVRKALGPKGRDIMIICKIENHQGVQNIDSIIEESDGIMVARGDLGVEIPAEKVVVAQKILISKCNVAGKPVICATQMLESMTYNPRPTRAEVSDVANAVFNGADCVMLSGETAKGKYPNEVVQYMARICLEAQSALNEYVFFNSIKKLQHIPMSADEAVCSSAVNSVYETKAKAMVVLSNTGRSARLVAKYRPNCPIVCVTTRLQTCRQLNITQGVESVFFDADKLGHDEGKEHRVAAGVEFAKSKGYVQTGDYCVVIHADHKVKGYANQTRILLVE
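Purified LmPK (0.1 nM) with 0.5 mM PEP and 0.1 mM ADP in imidazole buffer pH 7.2 with MgCl2/KCl, 1 h at room temperature. ATP formed was read by luciferase luminescence and normalized to no-enzyme and uninhibited controls.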
CHX counter: affects cycloheximide protein synthesis inhibition readout, counter-screen | 12% of 300,000 active | max response, % | cell reporter, cycloheximide protein synthesis inhibition counterscreen | AID 2314; in the data active = max response mostly above about 13%, no sharp cut-off; inactive = mostly below about 14%; also: read at 38.3 µM for the half of the compounds with a filed dose
Shiga inhibitor: blocks Shiga toxin action in Vero cells | Vero cells, Shiga toxin protein synthesis inhibition reporter | inhibition, % at 38.7 µM | 9.2% of 290,000 active | AID 2315; in the data active = inhibition mostly above about 28%, no sharp cut-off; inactive = mostly below about 43%
TbPYK inhibitor: blocks Trypanosoma brucei pyruvate kinase; TbPYK enzyme, Kinase-Glo Plus ATP luminescence, 45 min; Potency, µM (titrated, usually from 76.8 µM), most hits filed as inhibitors; 0.12% of 410,000 active; AID 624173; also: nearly all actives have a fitted effect of over 50% in size
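Screened from lowest to highest concentration, compounds were pinned into TbPYK/substrate mixtures, and ADP (130 uM final) was added. Plates sat at room temperature for 45 min prior to Kinase-Glo Plus detection by luminescence.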
FBPA Giardia inh: Giardia lamblia aldolase inhibition | purified Giardia FBPA | Potency, µM (titrated, usually from 59.6 µM), most hits filed as inhibitors | AID 2451 | 0.71% of 290,000 active; also: nearly all actives have a fitted effect of over 55% in size
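Giardia FBPA (40 nM reagent) was preincubated 10 min at RT with compound (up to 57.5 uM final), then substrate plus GAPDH/TPI/NAD/arsenate coupling system with diaphorase/resazurin was added; resorufin fluorescence (525/598 nm) was read after 20 min.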
RE007 growth inh: less growth of the S. pombe RE007 Vpr strain | AID 651644 | Potency, µM (highest dose often 92.2 µM), most hits filed as inhibitors | S. pombe RE007 Vpr strain, BacTiter-Glo ATP luminescence, 24 h | 0.21% of 360,000 active; active = well fitted falling curve with a large enough effect; inconclusive = small, poorly fitted or top-dose-only effect; inactive = no such curve, though single readings can be large or run the other way; also: nearly all actives have a fitted effect of over 50% in size
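Fission yeast strain RE007, carrying one chromosomally integrated HIV-1 vpr copy, was seeded at OD 0.01 in PMG+AL medium with 23 nL pinned compound. After 24 h at 30 °C and 99% humidity, viability was read by BacTiter-Glo luminescence.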
Numbers stand for hits; - = inactive; ? = inconclusive; . = no result shown; ! = repeats disagree; [ ] = remark or other dose. Unless noted, calls follow the shape of the dose curve; as a rule, active = well fitted curve in the direction sought with a large enough effect; inconclusive = small, poorly fitted or top-dose-only effect, or another doubt; inactive = no such curve, though single readings can be large; an effect the other way counts as inactive or inconclusive.

SMILES	LmPK inh	CHX counter	Shiga inhibitor	TbPYK inhibitor	FBPA Giardia inh	RE007 growth inh
COC(=O)c1c(-c2cccs2)csc1NC(=O)c1ccc(Cl)cc1	.	.	.	-	.	.
O=C(O/N=C1\CCS(=O)(=O)c2sccc21)c1ccc(F)cc1	-	37	78	-	-	-
CCN(CC)c1ccc(S(=O)(=O)N2CCOCC2)cc1NC(=O)CNCc1ccccc1	-	-	-	-	?	-
CC(C)NC(=O)c1ccc(-n2c(=S)[nH]c3ccccc3c2=O)cc1	-	-	-	.	-	.
CCC(C)c1ccc(-n2c(=O)c3ccccc3n3c(=S)[nH]nc23)cc1 (configuration not stated)	-	-	-	-	-	-
CCCOc1ccc(C(=O)N(Cc2cccs2)c2ccc(C)cc2)cc1	.	.	.	-	.	.
Cc1cc(C)cc(CC2CC(=O)N(c3nc(C)cc(C)n3)C2=O)c1 (configuration not stated)	-	27	51	-	-	-
O=[N+]([O-])c1ccccc1CNCCc1c[nH]c2ccccc12	-	-	-	-	?	-
Cc1ccc(Cl)cc1NC(=O)c1cc(CN2CCCC2)on1	.	.	.	-	.	.
C#CCNC(=O)C1=C[C@H](c2ccc3c(c2)OCO3)C[C@H](OCc2ccc(CO)cc2)O1	-	18	-	-	-	-
CN1CCC[C@H]1CCNc1ccc2c(=O)c3ccccc3n(C)c2c1	.	.	.	-	.	?
c1ccc(-c2noc(-c3ccc4ccccc4c3)n2)cc1	-	55	105	-	-	-
CNC[C@H](O)c1ccc(O)c(O)c1	-	-	-	-	18µM	-[18.4 µM]
Cc1ccc(NC(=O)C(Cc2ccccc2)n2cccc2)c(C)c1 (configuration not stated)	.	.	.	-	.	.
O=C(NCCC1=CCCCC1)C1CCN(C(=O)c2ccc(Cl)cc2)CC1	-	31	67	-	-	-
Cc1nnc(SCC2=C(C(=O)O)N3C(=O)C(NC(=O)Cn4nc(C(F)F)c(Cl)c4C)C3SC2)s1 (configuration not stated)	-	-	-	-	4µM	-
S=C(NCCc1ccc(Cl)cc1)NC1CCCC1	-	44	71	-	-	-
Cc1ccc(N2C(=O)CC(Cc3cc(C)cc(C)c3)C2=O)cc1 (configuration not stated)	-	-	-	-	-	-
COc1ccc(-c2noc(-c3ccc4c(c3)OCO4)n2)cc1	-	14	-	-	-	-
COc1ccc(-c2cc(C(=O)N3CCCC3)no2)cc1OC	-	20	86	-	-	-
COc1cccc2c1C(=O)C=C(C)C2=O	-	-	-	-	?	?
NC(=O)C1=C[C@H](c2ccc3c(c2)OCO3)C[C@H](OCc2ccc(CO)cc2)O1	-	43	49	-	?	-
CN1CCCC1CCNc1ccc2oc3ccccc3c(=O)c2c1 (configuration not stated)	-	25	-	-	-	-
O=C(c1ccco1)N1CCN(Cc2cccc(F)c2)CC1	-	-	-	-	-	-
CCCn1c(-c2ccc(F)cc2)nc2c(N3CCC(N(C)C)C3)nc(C)nc21 (configuration not stated)	.	.	.	.	-	.
SMILES	LmPK inh	CHX counter	Shiga inhibitor	TbPYK inhibitor	FBPA Giardia inh	RE007 growth inh
COc1ccc(CNC(=O)C(C)n2c(=O)cc(C)c3c(C)nn(-c4ccccc4)c32)cc1 (configuration not stated)	.	.	.	-	.	.
NCCC[C@@H](CC(=O)N[C@@H]1CCNC[C@H]1C(=O)N[C@H](CC(=O)N[C@@H](CCC(=O)O)CC(=O)O)Cc1c[nH]c2ccccc12)NC(=O)C[C@H](Cc1ccccc1)NC(=O)[C@@H]1CCCC[C@H]1N	.	.	.	.	-	.
COC(=O)c1c(SC)nc2ccccc2c1OCc1ccc(C)cc1C	.	.	.	-	.	.
CCOC(=O)c1ccc(NC(=O)c2c(NCc3ccc(OC)c(OC)c3OC)sc3c2CCC(C)C3)cc1 (configuration not stated)	.	.	.	-	.	.
COC(=O)c1nnn(-c2nonc2N)c1CSc1nc2ccccc2s1	-	21	-	-	-	-
COc1ccc(-c2cc(C(=O)N3CCCCC3)no2)cc1OC	-	39	77	-	-	-
Nc1nc(=S)c2ncn(C3OC(CO)CC3O)c2[nH]1 (configuration not stated)	.	.	.	-	.	-
CCN1CCN(Cc2cc3c(cc2[N+](=O)[O-])OCO3)CC1	-	-	-	-	?	-
Cc1ccc(NP(=O)(c2ccccc2)c2nc3ccccc3s2)cc1 (configuration not stated)	-	31	62	-	-	-
O=C(NC1CCCCC1)C(=S)NCCc1ccccc1	-	-	-	?	?	-
